The values that follow come from article PMC7862700, “An all-to-all approach to the identification of sequence-specific readers for epigenetic DNA modifications on cytosine”.

What all share (assay): DAPPL (digital affinity profiling via proximity ligation, sequencing); 10 mM Tris-HCl pH 7.5, 50 mM NaCl, 1 mM DTT, 4% glycerol, room temperature, 30 min; GST-TFs on glutathione beads, 16-mer random dsDNA library, 0.1% formaldehyde crosslink after washing; high values mean tight binding
Assay [1] deals with T1, FEV (Homo sapiens, UniProt Q99581 1-238).
T1 sequence: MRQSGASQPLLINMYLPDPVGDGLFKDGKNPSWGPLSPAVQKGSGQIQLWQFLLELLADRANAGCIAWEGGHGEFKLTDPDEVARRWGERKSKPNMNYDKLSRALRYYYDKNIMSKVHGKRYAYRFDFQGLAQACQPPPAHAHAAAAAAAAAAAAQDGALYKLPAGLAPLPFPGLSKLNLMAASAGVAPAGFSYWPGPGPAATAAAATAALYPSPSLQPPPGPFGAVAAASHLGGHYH
Particulars: protein: recombinant; tags: N-terminal GST; dsDNA, one strand shown. The procedure, abridged:
(§1)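 In yeast, human transcription factors were expressed with a GST fusion, then pulled down on glutathione beads and given DNA barcodes. Pooled with a tag-only sample, they were exposed to 200 nmole of a 16-mer random double-stranded DNA library (Tris/NaCl/DTT/glycerol buffer, room temperature, 30 min), washed, crosslinked with 0.1% formaldehyde, proximity-ligated using BsaI/T4 ligase for 1 h at 37 °C, PCR-amplified and read on an Illumina NextSeq500. Each hexamer's frequency of reads for a factor, divided by the matching frequency for the tag-only sample, gives the binding signal.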

In assay [2] the target is ETV5 (Homo sapiens, UniProt P41161 1-510). Particulars: protein: recombinant; tags: N-terminal GST; dsDNA, one strand shown. The procedure, abridged: as §1
Assay [3] deals with HSF1 (Homo sapiens, UniProt Q00613 1-529). Particulars: protein: recombinant; tags: N-terminal GST; chain copies: 3; dsDNA, one strand shown. In a few lines:
as §1

For assay [4], the target named is T2, SPIC (Homo sapiens, UniProt Q8N5J4 1-248).
T2 sequence: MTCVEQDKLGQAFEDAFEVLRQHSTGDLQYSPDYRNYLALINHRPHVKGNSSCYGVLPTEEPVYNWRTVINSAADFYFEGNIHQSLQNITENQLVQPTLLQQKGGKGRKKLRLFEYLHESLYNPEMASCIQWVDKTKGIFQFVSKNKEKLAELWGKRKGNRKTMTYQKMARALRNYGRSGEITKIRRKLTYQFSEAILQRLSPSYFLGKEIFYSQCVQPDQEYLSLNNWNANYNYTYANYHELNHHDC
Particulars: protein: recombinant; tags: N-terminal GST; dsDNA, one strand shown. The procedure, abridged:
as §1

For assay [5], the target named is ELF4 (Homo sapiens, UniProt Q99607 1-663). Particulars: protein: recombinant; tags: N-terminal GST; dsDNA, one strand shown. In a few lines: as §1
For assay [6], the target named is T3, ELK4 (Homo sapiens, UniProt P28324-2 1-405).
T3 sequence: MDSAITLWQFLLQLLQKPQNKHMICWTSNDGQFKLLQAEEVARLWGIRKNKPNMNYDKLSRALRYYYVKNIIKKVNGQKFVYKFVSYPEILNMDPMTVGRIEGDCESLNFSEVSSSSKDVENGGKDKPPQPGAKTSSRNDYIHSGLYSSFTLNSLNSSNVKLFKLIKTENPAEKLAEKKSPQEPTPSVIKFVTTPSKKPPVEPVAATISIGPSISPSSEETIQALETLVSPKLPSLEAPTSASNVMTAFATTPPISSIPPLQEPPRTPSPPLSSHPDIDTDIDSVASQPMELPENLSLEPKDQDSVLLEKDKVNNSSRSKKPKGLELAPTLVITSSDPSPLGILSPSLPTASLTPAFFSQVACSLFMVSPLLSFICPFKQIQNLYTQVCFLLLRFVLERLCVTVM
Particulars: protein: recombinant; tags: N-terminal GST; dsDNA, one strand shown. The procedure, abridged:
as §1

Assay [7] addresses T4, ETV2 (Homo sapiens, UniProt O00321 1-342).
T4 sequence: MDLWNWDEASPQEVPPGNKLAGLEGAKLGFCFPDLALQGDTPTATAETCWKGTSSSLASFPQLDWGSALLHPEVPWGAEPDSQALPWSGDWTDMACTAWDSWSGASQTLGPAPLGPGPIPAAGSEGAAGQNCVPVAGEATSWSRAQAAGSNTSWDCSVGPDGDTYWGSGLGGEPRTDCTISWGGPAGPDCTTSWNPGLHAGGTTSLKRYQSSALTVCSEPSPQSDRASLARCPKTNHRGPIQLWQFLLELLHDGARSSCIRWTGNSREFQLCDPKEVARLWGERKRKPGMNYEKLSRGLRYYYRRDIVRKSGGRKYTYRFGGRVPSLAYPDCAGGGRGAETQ
Particulars: protein: recombinant; tags: N-terminal GST; dsDNA, one strand shown. The procedure, abridged: as §1

For assay [8], the target named is T5, ELF3 (Homo sapiens, UniProt P78545 1-371).
T5 sequence: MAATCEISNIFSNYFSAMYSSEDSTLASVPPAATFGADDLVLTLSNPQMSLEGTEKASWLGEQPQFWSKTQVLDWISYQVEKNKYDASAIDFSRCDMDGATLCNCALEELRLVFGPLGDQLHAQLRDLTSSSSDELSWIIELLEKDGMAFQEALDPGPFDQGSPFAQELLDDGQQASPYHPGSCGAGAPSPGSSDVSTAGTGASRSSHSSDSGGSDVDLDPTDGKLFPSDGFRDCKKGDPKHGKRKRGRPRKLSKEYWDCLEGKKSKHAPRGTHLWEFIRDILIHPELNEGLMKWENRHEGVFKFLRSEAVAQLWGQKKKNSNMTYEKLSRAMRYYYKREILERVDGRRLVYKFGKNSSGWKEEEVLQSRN
Particulars: protein: recombinant; tags: N-terminal GST; dsDNA, one strand shown. The procedure, abridged:
as §1

Assay [9] concerns the target CRX (Homo sapiens, UniProt O43186 1-299). Particulars: protein: recombinant; tags: N-terminal GST; dsDNA, one strand shown. In a few lines:
as §1

The target of assay [10] is ETV1 (Homo sapiens, UniProt P50549 1-477). Particulars: protein: recombinant; tags: N-terminal GST; dsDNA, one strand shown. In a few lines: as §1
Sequence of ETV1 (P50549 whole entry): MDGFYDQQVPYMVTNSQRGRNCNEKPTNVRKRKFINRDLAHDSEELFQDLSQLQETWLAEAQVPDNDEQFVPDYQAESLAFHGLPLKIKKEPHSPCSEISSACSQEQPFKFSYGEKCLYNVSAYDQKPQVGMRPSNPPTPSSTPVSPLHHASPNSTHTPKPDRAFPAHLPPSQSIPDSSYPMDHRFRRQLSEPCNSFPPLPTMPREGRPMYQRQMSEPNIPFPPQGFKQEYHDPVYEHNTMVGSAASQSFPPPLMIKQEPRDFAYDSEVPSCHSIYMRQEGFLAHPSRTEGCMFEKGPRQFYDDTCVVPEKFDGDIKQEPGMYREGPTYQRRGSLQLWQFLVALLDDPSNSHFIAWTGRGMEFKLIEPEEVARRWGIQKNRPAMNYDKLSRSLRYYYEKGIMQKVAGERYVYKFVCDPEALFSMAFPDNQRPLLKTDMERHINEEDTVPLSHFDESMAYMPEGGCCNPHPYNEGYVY

Sequence of ELF4 (Q99607 whole entry): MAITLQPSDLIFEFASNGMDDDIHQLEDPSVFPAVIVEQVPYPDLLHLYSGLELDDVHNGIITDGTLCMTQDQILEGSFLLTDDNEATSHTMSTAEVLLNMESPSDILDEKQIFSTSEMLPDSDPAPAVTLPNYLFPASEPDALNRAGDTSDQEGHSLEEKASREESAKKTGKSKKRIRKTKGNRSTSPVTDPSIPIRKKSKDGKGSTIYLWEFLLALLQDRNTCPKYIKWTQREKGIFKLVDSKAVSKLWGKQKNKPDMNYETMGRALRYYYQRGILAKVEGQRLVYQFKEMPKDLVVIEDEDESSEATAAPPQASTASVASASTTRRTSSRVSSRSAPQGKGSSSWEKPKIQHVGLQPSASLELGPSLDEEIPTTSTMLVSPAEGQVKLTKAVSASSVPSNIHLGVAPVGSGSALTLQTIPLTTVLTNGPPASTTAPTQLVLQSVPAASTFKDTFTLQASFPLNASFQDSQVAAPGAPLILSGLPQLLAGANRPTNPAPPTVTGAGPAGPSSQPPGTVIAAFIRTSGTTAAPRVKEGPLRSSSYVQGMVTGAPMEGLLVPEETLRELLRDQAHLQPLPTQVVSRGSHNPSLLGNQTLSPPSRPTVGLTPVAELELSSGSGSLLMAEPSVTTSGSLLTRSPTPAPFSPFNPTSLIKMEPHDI
Sequence of CRX (O43186 whole entry): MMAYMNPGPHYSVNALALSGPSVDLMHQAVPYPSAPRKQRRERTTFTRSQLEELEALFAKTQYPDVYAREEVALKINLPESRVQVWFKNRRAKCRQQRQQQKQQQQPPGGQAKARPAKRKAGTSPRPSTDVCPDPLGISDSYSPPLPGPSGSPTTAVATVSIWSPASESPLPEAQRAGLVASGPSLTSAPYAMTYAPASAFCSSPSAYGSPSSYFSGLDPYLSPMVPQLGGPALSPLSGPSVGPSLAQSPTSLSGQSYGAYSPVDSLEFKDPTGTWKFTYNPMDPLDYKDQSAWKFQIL
Sequence of HSF1 (Q00613 whole entry): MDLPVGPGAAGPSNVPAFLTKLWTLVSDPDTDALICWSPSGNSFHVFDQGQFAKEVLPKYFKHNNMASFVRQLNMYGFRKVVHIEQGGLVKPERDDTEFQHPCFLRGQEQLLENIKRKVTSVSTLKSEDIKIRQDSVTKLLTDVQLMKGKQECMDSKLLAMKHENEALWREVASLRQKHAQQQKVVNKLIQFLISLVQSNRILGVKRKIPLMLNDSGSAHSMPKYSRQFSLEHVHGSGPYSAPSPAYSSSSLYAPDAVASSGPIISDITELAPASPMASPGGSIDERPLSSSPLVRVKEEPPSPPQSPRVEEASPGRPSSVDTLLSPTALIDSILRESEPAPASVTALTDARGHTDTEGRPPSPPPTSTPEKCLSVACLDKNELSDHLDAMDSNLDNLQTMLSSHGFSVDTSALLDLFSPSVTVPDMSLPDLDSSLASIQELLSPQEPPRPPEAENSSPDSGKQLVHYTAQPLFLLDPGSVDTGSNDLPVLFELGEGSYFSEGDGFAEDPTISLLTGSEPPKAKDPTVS
Sequence of ETV5 (P41161 whole entry): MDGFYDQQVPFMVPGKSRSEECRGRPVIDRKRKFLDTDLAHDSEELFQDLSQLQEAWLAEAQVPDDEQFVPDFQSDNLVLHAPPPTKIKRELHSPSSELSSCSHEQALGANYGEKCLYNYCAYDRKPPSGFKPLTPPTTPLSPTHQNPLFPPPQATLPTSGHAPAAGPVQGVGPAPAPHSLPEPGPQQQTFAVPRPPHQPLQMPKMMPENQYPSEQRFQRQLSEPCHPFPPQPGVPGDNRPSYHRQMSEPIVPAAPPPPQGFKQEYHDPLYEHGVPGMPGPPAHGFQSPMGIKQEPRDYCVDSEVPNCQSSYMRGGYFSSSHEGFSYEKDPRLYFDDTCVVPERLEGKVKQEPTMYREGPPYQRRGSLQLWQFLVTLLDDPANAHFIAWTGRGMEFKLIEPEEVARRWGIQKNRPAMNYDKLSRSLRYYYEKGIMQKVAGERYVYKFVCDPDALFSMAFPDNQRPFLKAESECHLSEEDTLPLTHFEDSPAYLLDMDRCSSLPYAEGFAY

GAATCT: the binding signal is 1.03 fold enrichment (6-mer frequency, TF over GST control) in assay [1]; 1.13 fold enrichment (6-mer frequency, TF over GST control) in assay [2]; 1.76 fold enrichment (6-mer frequency, TF over GST control) in assay [3]; 1.05 fold enrichment (6-mer frequency, TF over GST control) in assay [4]; 1.07 fold enrichment (6-mer frequency, TF over GST control) in assay [5]; 1.08 fold enrichment (6-mer frequency, TF over GST control) in [6]. Further, the binding signal in [7] was 1.2 fold enrichment (6-mer frequency, TF over GST control); in assay [8], 1.03 fold enrichment (6-mer frequency, TF over GST control); in assay [9] it was 1.21 fold enrichment (6-mer frequency, TF over GST control); in [10], 1.08 fold enrichment (6-mer frequency, TF over GST control).
Take TAGCAA: the binding signal in assay [1] is 1.17 fold enrichment (6-mer frequency, TF over GST control); in assay [2] it was 1.33 fold enrichment (6-mer frequency, TF over GST control); in [3] it was 1.59 fold enrichment (6-mer frequency, TF over GST control); in [4] it was 1.14 fold enrichment (6-mer frequency, TF over GST control); in assay [5], 1.34 fold enrichment (6-mer frequency, TF over GST control); in assay [6], 1.38 fold enrichment (6-mer frequency, TF over GST control). Also, the binding signal in assay [7] is 1.36 fold enrichment (6-mer frequency, TF over GST control); in assay [8] it was 1.36 fold enrichment (6-mer frequency, TF over GST control); in assay [9] it was 1.46 fold enrichment (6-mer frequency, TF over GST control); in assay [10], 1.23 fold enrichment (6-mer frequency, TF over GST control).
With CGAACA, the binding signal was 1.06 fold enrichment (6-mer frequency, TF over GST control) in assay [1]; 1.14 fold enrichment (6-mer frequency, TF over GST control) in assay [2]; 1.76 fold enrichment (6-mer frequency, TF over GST control) in assay [3]; 1.11 fold enrichment (6-mer frequency, TF over GST control) in assay [4]; 1.19 fold enrichment (6-mer frequency, TF over GST control) in [5]; 1.17 fold enrichment (6-mer frequency, TF over GST control) in [6]. For the same sequence, the binding signal in assay [7] is 1.22 fold enrichment (6-mer frequency, TF over GST control); in assay [8], 1.2 fold enrichment (6-mer frequency, TF over GST control); in assay [9] it was 1.1 fold enrichment (6-mer frequency, TF over GST control); in assay [10] it was 1.1 fold enrichment (6-mer frequency, TF over GST control).
Take GAAATT: the binding signal in assay [1] was 1.25 fold enrichment (6-mer frequency, TF over GST control); in assay [2], 1.36 fold enrichment (6-mer frequency, TF over GST control); in assay [3], 1.48 fold enrichment (6-mer frequency, TF over GST control); in [4] it was 1.2 fold enrichment (6-mer frequency, TF over GST control); in assay [5], 1.27 fold enrichment (6-mer frequency, TF over GST control); in [6] it was 1.17 fold enrichment (6-mer frequency, TF over GST control). Moreover, the binding signal was 1.23 fold enrichment (6-mer frequency, TF over GST control) in assay [7]; 1.44 fold enrichment (6-mer frequency, TF over GST control) in assay [8]; 1.08 fold enrichment (6-mer frequency, TF over GST control) in assay [9]; 1.28 fold enrichment (6-mer frequency, TF over GST control) in assay [10].
As to AAGCTA, the binding signal was 1.13 fold enrichment (6-mer frequency, TF over GST control) in assay [1]; 1.17 fold enrichment (6-mer frequency, TF over GST control) in assay [2]; 1.29 fold enrichment (6-mer frequency, TF over GST control) in assay [3]; 1.13 fold enrichment (6-mer frequency, TF over GST control) in assay [4]; 1.2 fold enrichment (6-mer frequency, TF over GST control) in assay [5]; 1.17 fold enrichment (6-mer frequency, TF over GST control) in assay [6]. The binding signal was 1.12 fold enrichment (6-mer frequency, TF over GST control) in [7]; 1.2 fold enrichment (6-mer frequency, TF over GST control) in assay [8]; 1.58 fold enrichment (6-mer frequency, TF over GST control) in assay [9]; 1.17 fold enrichment (6-mer frequency, TF over GST control) in [10].
Consider TCATTA, for which the binding signal in assay [1] was 1.11 fold enrichment (6-mer frequency, TF over GST control); in assay [2], 1.11 fold enrichment (6-mer frequency, TF over GST control); in assay [3] it was 1.18 fold enrichment (6-mer frequency, TF over GST control); in assay [4], 1.24 fold enrichment (6-mer frequency, TF over GST control); in assay [5], 1.15 fold enrichment (6-mer frequency, TF over GST control); in [6], 1.16 fold enrichment (6-mer frequency, TF over GST control). Also, the binding signal in assay [7] is 1.08 fold enrichment (6-mer frequency, TF over GST control); in [8] it was 1.07 fold enrichment (6-mer frequency, TF over GST control); in [9] it was 1.62 fold enrichment (6-mer frequency, TF over GST control); in [10], 1.08 fold enrichment (6-mer frequency, TF over GST control).
For the sequence GTCTTA, the binding signal was 1.07 fold enrichment (6-mer frequency, TF over GST control) in [1]; 1.14 fold enrichment (6-mer frequency, TF over GST control) in assay [2]; 1.35 fold enrichment (6-mer frequency, TF over GST control) in assay [3]; 1.07 fold enrichment (6-mer frequency, TF over GST control) in assay [4]; 1.08 fold enrichment (6-mer frequency, TF over GST control) in assay [5]; 1.04 fold enrichment (6-mer frequency, TF over GST control) in assay [6]. Also, the binding signal was 1.14 fold enrichment (6-mer frequency, TF over GST control) in [7]; 1.16 fold enrichment (6-mer frequency, TF over GST control) in assay [8]; 1.94 fold enrichment (6-mer frequency, TF over GST control) in assay [9]; 1.15 fold enrichment (6-mer frequency, TF over GST control) in assay [10].
